# Screening data: PubChem, National Center for Advancing Translational Sciences (NCATS)
# Compounds with a hit are over-represented: about 19% of the library has one in this group of screens.
# TDP1 cell CPT: growth inhibition of DT40 Tdp1-/-;hTDP1 cells with camptothecin (screen for TDP1 inhibitors) | chicken DT40 Tdp1-/-;hTDP1 cells + 20 nM CPT, ATP luminescence, 48 h | 12% of 420,000 active | Potency, µM (highest dose often 46.2 µM), inactives show at the top dose activity change, negative = growth inhibition, usual class: inhibitors | AID 686979; further: potency means the concentration at half of the fitted maximal effect; nearly all actives have a fitted effect of over 55% in size
#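 Chicken DT40 Tdp1-/- cells complemented with human TDP1, 400 cells/well, exposed to compounds plus 20 nM camptothecin for at least 48 h at 37 C; viability read as ATP content by CellTiter-Glo luminescence.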
# HT1080-NT tox: kills 2HG-producing HT-1080-NT fibrosarcoma cells; HT-1080-NT fibrosarcoma viability, CellTiter-Glo ATP luminescence, 48 h; Potency, µM (highest dose often 46.1 µM), inactives show at the highest dose activity, negative = less viability, hits mostly cytotoxic; 1.6% of 360,000 active;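 further: NT is the 2HG producing partner of a matched IDH1 knockdown line; potency means the concentration at half of the fitted maximal effect; 0% = DMSO-treated cells and -100% = media-only wells without cells; nearly all actives have a fitted effect of over 55% in size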
#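 Viability by CellTiter-Glo luminescence after 48 h compound exposure at 37C of HT-1080-NT cells (750/well, RPMI, 5% FBS). % activity scaled between DMSO wells and medium-only wells, then curve-fitted and categorized by curve class.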
# IL1B secr inh: blocks inflammasome-driven IL-1 beta release; THP-1 LPS/ATP IL-1B secretion, AlphaLISA, 16 h; hits give low values; activity change, % at 57.5 µM; 4.7% of 360,000 active; AID 743279; in the data active means activity change below about -50%; inconclusive means mostly about -30% to -49%
#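 THP-1 cells pretreated 1 hr with compounds (up to 57.5 uM final), then stimulated with LPS (250 ng/mL final) plus ATP (1.25 mM final); secreted IL-1B measured by AlphaLISA after 16 hr, decreased signal indicating inhibition.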
# HT1080 IDH1KD tx: toxicity to HT-1080 IDH1 knockdown cells (counter line) | HT-1080 IDH1 knockdown viability, ATP luminescence, 48 h | Potency, µM (titrated, usually from 46.1 µM), for the others: top-dose activity, negative = toxicity, actives largely listed as cytotoxic | 2% of 360,000 active | AID 686971;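 further: potency means the concentration at half of the fitted maximal effect; 0% = DMSO wells and -100% = cell-free medium wells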
#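 IDH1KD HT-1080 cells, 750/well, RPMI + 5% FBS; compound pinned after 2 h settling; 48 h, 37 °C; CellTiter-Glo luminescence; % activity normalised to DMSO and no-cell wells; curves fitted, classed by r2 and efficacy.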
# TDP1 cell noCPT: qHTS for Inhibitors of human tyrosyl-DNA phosphodiesterase 1 (TDP1): qHTS in cells in absence of CPT | DT40 Tdp1-/- hTDP1 cells, no CPT, ATP luminescence, 48 h | 15% of 420,000 active | Potency, µM (highest dose often 46.2 µM), inactives show top-dose activity change, negative = growth inhibition, actives largely listed as inhibitors; further: potency means the concentration at half of the fitted maximal effect; nearly all actives have a fitted effect of over 55% in size
#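 Chicken DT40 Tdp1-/- cells stably complemented with human TDP1 were seeded at 400 cells/well with DMSO in place of 20 nM camptothecin. After compound pinning, cells grew at least 48 hr at 37 °C; viability read by CellTiter-Glo luminescence.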
# Starred values were filed as active, the others as inactive; i = inactive; ? = inconclusive; . = no result given; ! = not active in a repeat; [ ] = dose if it differs, or a comment. Unless noted, the call rests on the fitted dose curve; in most records, active means well fitted curve in the direction sought with a large enough effect; inconclusive means small, poorly fitted or top-dose-only effect, or another doubt; inactive means no such curve, though single readings can be large; an effect the other way counts as inactive or inconclusive. Unless noted, on the % scale 0 is the no-effect control and ±100 the full control effect.
SMILES,TDP1 cell CPT,HT1080-NT tox,IL1B secr inh,HT1080 IDH1KD tx,TDP1 cell noCPT
COc1ccccc1CN1CCN(S(=O)(=O)c2ccccc2)CC1,-2%,-1%,3,0%,?
c1ccc(Cn2nnnc2CN2CCN(Cc3ccc4c(c3)OCO4)CC2)cc1,21µM*,-1%,-13,0%,?
COc1ccccc1C(CNC(=O)c1ccco1)N1CCCC1 (configuration not stated),5%,-7%,10,5%,4%
CCCCCC[n+]1c(-c2ccc(Cl)cc2Cl)csc1Nc1ccccc1,?,4%,22,2%,23µM*
O=C(Cc1cccs1)N1CCN(c2ccc([N+](=O)[O-])cc2)CC1,?,-18%,?,-3%,?
CCCCCCCCNC(=O)c1cccnc1SCC(=O)Nc1ccc(OC)cc1OC,-26%,-4%,15,-1%,21µM*
CC(=O)Nc1ccc(Nc2nnc(-c3ccc(C)c(S(=O)(=O)NCCO)c3)c3ccccc23)cc1,5%,-8%,?,0%,3%
O=C(/C=C/c1ccc(OCCCF)cc1)Nc1ccnc(-c2ccncc2)n1,?,-14%,10,-7%,23µM*
O=C(NCCCC1CCCC1)C1CCC(=O)N(Cc2cccc(F)c2)C1 (configuration not stated),?,-16%,16,-8%,-27%
O=C(Nc1ccc(F)cc1)c1oc2ccccc2c1NC(=O)C1CCCC1,?,24%,-7,?,18µM*
CCOC(=O)C1=C(C)NC(C)=C(C(=O)OC)C1c1cccc([N+](=O)[O-])c1 (configuration not stated),12µM*!,-20%,-1,-20%,15µM*!
Nc1cccc2c(=O)c3ccccc3[nH]c12,13µM*,-2%,-7,-18%,8.2µM*
COc1cc2cc(C(=O)Nc3ccccc3)c(N)nc2cc1OC,?,5%,?,7%,21µM*
CCC(=O)c1ccc(OCC(O)CNC2CCCC2)cc1 (configuration not stated),-4%,-10%,-12,-4%,20%
CNC(=O)c1ccc(S(=O)(=O)c2ccc(Cl)cc2)c(NC(C)=O)c1,-10%,6%,15,-1%,2%
COc1ccc(-n2c(=O)c(-c3cccs3)nc3cnc(Nc4cccc(OC)c4)nc32)cc1,-15%,.,.,.,23µM*
CCOc1cc(/C=N/Nc2cccc(C(=O)O)c2)ccc1OC(=O)c1ccccc1,7%,-19%,6,-16%,?
Cc1ccc(NC(=O)CCS(=O)(=O)c2cccc3nsnc23)c(C)c1,4%,.,.,.,-5%
Cn1cc(CC(=O)N2CCN(c3ccc(Cl)cc3)CC2)c2ccccc21,?,-24%,-15,?,13µM*
Cc1ccccc1NC(=O)c1ccc(Nc2c([N+](=O)[O-])cc([N+](=O)[O-])c3ccccc23)cc1,?,-17%,i,-8%,23µM*
CC(C)=C[C@H]1C[C@H](C)[C@H]2CC[C@H](C)c3c(O[C@@H]4OC[C@@H](O)[C@H](O)C4O)c(O)c(C)c1c32 (some centres not stated),-29%,?,-74*,?,?
CCCCNC(=O)Nc1nnc(C(C)(C)C)s1,-2%,23%,-2,26%,?
Cc1cccc(C(c2sc3nc(-c4ccco4)nn3c2O)N2CCN(Cc3ccccc3)CC2)c1 (configuration not stated),-23%,.,.,.,-29%
CCCCOc1ccc(-c2nn(-c3ccccc3)cc2C2NC(=O)NC(C)=C2C(=O)OC)cc1 (configuration not stated),-3%,.,.,.,-4%
CCOc1ccccc1NC(=O)c1cc2c(=O)[nH]c3ccccc3c2s1,-27%,.,.,.,7%
SMILES,TDP1 cell CPT,HT1080-NT tox,IL1B secr inh,HT1080 IDH1KD tx,TDP1 cell noCPT
Cc1cccc(NS(=O)(=O)c2ccc3c(c2)n(C)c(=O)n3C)c1C,23µM*,.,.,.,?
CCN(C[C@H]1N[C@@](Cc2ccccc2)(C(=O)OC)[C@H]2C(=O)N(Cc3ccccc3)C(=O)[C@@H]12)C(C)=O,8%,20%,-86*,10%,-16%
CCc1nc(N2CCN(C(=O)CCl)CC2)c2c3c(sc2n1)CC(C)CC3 (configuration not stated),3.3µM*,21µM*,-96*,21µM*,6.5µM*
Cc1nn2c(=O)cc(COC(=O)c3cccc(NC(=O)COc4ccccc4C)c3)nc2s1,18µM*,.,.,.,21µM*
O=C(NCc1ccccc1)C(c1ccc(-c2ccccc2)cc1)N1CCN(CCN2CCOCC2)CC1 (configuration not stated),16µM*,?,-20,?,21µM*
CCOc1cc(C(=O)NCCc2csc3nc(-c4ccccc4F)nn23)cc(OCC)c1OCC,23µM*,.,.,.,?
CCOC(=O)c1c(-c2ccccc2)csc1NC(=O)CCN1C(=O)c2ccccc2C1=O,2%,12%,0,8%,?
O=c1c2ccccc2ncn1C1CCCCC1,-2%,0%[9.24 µM],-10,-2%,0%
Cc1cc(Br)ccc1NC(=O)CN(C)C(=O)CSCc1ccccc1,-13%,2%,-52*,-20%,-21%
Cc1ccc(C(=O)N/C(=C\c2cn(C)c3ccccc23)C(=O)NCCN2CCOCC2)cc1,27%,-22%,-5,-16%,-9%
CCOC(=O)c1c(NC(=O)CSc2nnnn2C)sc(C(=O)N(C)C)c1C,12%,0%,57,1%,-3%
CCOc1ccc2[nH]c(=O)c(CN(Cc3cccs3)Cc3nnnn3C(C)(C)CC)cc2c1,16µM*,0%,?,-7%,16µM*
CC(C)NC(=O)c1cc2cc([N+](=O)[O-])ccc2s1,?,0%,-7,-1%,15µM*
O=C(Cn1ncc2c3ccccc3n(Cc3ccccc3)c2c1=O)NCCCN1CCCC1=O,?,4%,-3,-8%,-2%
CCN(CC)S(=O)(=O)c1ccc2[nH]c(=O)[nH]c2c1,1%,-2%,8,-1%,-29%
